Experimental data from publication PMC7862700, “An all-to-all approach to the identification of sequence-specific readers for epigenetic DNA modifications on cytosine”.

Assays:
Experiment in all cases: DAPPL (digital affinity profiling via proximity ligation, sequencing); 10 mM Tris-HCl pH 7.5, 50 mM NaCl, 1 mM DTT, 4% glycerol, room temperature, 30 min; GST-TFs on glutathione beads, 16-mer random dsDNA library, 0.1% formaldehyde crosslink after washing; high values mean tight binding
Conditions in all cases: protein: recombinant; tags: N-terminal GST; dsDNA, one strand shown
ERF = biological target: T1, ERF (Homo sapiens, UniProt P50548 1-548)
T1 sequence: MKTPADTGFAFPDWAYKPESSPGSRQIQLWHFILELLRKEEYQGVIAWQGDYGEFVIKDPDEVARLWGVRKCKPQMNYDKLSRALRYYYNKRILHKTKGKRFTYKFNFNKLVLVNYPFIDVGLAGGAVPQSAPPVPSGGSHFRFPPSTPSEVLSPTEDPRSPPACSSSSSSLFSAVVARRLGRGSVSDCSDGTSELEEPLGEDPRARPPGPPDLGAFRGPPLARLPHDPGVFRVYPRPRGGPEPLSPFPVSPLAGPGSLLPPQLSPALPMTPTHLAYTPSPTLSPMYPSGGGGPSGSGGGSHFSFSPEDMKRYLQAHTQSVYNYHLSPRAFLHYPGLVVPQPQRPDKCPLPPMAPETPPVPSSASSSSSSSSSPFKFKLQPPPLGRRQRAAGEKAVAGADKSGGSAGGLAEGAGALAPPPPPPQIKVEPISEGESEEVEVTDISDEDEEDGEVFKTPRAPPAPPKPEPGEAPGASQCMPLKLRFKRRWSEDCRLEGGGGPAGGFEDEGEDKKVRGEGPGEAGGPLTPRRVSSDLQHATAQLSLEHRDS
Summary of the method: (§1)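 Pools were built from human transcription factors expressed in yeast as GST fusions, captured on glutathione beads and DNA-barcoded, along with a tag-only sample. Incubation with 200 nmole of a 16-mer random double-stranded DNA library lasted 30 min at room temperature in Tris/NaCl/DTT/glycerol buffer, and was followed by washing, 0.1% formaldehyde crosslinking, proximity ligation, PCR amplification and Illumina NextSeq500 sequencing. Binding signal is the quotient of each hexamer's read frequency for a factor and its frequency for the tag-only sample.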

ETV3L = biological target: T2, ETV3L (Homo sapiens, UniProt Q6ZN32 1-361)
T2 sequence: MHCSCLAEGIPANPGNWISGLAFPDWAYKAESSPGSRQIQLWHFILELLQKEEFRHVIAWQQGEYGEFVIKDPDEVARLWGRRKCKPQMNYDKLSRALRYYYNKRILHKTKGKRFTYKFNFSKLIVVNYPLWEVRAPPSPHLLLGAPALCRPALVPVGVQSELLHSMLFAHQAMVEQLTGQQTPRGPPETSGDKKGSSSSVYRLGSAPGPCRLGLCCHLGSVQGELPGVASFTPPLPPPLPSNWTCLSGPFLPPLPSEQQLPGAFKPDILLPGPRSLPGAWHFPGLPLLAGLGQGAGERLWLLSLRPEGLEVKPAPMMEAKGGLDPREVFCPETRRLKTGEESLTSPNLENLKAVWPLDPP
Summary of the method: as §1

ETS2 = biological target: T3, ETS2 (Homo sapiens, UniProt P15036 1-469)
T3 sequence: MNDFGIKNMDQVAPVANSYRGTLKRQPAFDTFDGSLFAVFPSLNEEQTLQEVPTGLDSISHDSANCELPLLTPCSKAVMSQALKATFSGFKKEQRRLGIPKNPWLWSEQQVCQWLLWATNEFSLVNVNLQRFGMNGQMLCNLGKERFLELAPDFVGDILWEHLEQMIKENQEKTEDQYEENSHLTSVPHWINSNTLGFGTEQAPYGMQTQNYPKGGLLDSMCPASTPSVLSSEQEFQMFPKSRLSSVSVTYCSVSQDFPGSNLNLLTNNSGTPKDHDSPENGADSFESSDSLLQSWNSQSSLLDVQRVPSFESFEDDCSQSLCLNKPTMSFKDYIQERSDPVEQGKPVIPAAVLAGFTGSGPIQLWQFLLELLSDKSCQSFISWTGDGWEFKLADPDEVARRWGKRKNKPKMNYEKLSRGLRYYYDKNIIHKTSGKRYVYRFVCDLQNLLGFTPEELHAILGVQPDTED
Summary of the method: as §1

SPDEF = biological target: T4, SPDEF (Homo sapiens, UniProt O95238 1-335)
T4 sequence: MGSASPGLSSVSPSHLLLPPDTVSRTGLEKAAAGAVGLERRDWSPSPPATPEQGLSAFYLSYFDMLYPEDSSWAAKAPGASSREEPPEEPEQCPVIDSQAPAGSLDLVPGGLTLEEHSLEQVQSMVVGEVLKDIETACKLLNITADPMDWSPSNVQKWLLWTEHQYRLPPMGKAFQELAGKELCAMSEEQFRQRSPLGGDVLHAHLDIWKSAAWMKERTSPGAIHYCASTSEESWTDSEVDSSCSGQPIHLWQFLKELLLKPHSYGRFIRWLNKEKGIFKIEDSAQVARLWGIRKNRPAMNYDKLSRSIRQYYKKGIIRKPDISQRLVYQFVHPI
Summary of the method: as §1

ETV7 = biological target: T5, ETV7 (Homo sapiens, UniProt Q9Y603 1-341)
T5 sequence: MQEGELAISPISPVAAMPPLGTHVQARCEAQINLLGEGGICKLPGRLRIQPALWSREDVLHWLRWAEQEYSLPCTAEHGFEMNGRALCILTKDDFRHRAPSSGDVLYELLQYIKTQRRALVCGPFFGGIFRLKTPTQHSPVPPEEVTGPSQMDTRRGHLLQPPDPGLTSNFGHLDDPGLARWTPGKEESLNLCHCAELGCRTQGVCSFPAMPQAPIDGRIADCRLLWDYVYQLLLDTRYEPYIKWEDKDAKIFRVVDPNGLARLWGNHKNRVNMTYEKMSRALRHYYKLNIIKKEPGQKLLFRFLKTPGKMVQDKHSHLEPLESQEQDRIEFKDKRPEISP
Summary of the method: as §1

ELF5 = biological target: T6, ELF5 (Homo sapiens, UniProt Q9UKW6-2 1-255)
T6 sequence: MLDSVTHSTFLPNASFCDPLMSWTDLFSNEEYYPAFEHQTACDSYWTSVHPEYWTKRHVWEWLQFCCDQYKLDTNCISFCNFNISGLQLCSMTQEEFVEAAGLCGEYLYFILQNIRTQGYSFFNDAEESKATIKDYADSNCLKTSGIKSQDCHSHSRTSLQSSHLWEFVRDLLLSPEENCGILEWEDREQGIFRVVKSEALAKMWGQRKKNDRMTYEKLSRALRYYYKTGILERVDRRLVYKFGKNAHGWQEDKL
Summary of the method: as §1

ETV3 = biological target: T7, ETV3 (Homo sapiens, UniProt P41162-2 1-143)
T7 sequence: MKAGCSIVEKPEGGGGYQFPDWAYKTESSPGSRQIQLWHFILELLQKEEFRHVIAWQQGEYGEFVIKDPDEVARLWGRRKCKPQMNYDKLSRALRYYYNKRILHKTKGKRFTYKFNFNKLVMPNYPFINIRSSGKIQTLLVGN
Summary of the method: as §1

ETV6 = ETV6 (Homo sapiens, UniProt P41212 1-452)
Summary of the method: as §1

Sequence of ETV6 (P41212 whole entry): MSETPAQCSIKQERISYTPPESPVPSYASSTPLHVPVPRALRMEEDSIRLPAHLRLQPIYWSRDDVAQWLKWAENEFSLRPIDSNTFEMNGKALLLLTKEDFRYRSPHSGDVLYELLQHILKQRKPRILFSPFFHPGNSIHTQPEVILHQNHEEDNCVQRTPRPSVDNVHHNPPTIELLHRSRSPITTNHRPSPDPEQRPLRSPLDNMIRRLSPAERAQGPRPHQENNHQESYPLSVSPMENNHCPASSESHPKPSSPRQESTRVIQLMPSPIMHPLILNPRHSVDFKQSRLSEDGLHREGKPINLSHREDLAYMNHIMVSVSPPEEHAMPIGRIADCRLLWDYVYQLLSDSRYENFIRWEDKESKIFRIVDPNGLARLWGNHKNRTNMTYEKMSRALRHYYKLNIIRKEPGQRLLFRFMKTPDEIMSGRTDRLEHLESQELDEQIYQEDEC

Sequence | binding signal (ERF) | binding signal (ETV3L) | binding signal (ETS2) | binding signal (SPDEF) | binding signal (ETV7) | binding signal (ELF5) | binding signal (ETV3) | binding signal (ETV6)
GGGCTA | 1.02 fold enrichment (6-mer frequency, TF over GST control) | 1.18 fold enrichment (6-mer frequency, TF over GST control) | 1.2 fold enrichment (6-mer frequency, TF over GST control) | 1.09 fold enrichment (6-mer frequency, TF over GST control) | 1.06 fold enrichment (6-mer frequency, TF over GST control) | 1.09 fold enrichment (6-mer frequency, TF over GST control) | 1.12 fold enrichment (6-mer frequency, TF over GST control) | 1.13 fold enrichment (6-mer frequency, TF over GST control)
TGACGA | 1.14 fold enrichment (6-mer frequency, TF over GST control) | 1.07 fold enrichment (6-mer frequency, TF over GST control) | 1.17 fold enrichment (6-mer frequency, TF over GST control) | 1 fold enrichment (6-mer frequency, TF over GST control) | 1.11 fold enrichment (6-mer frequency, TF over GST control) | 1.04 fold enrichment (6-mer frequency, TF over GST control) | 1.09 fold enrichment (6-mer frequency, TF over GST control) | 1.16 fold enrichment (6-mer frequency, TF over GST control)
ATGATT | 1.18 fold enrichment (6-mer frequency, TF over GST control) | 1.24 fold enrichment (6-mer frequency, TF over GST control) | 1.18 fold enrichment (6-mer frequency, TF over GST control) | 1.15 fold enrichment (6-mer frequency, TF over GST control) | 1.17 fold enrichment (6-mer frequency, TF over GST control) | 1.14 fold enrichment (6-mer frequency, TF over GST control) | 1.3 fold enrichment (6-mer frequency, TF over GST control) | 1.19 fold enrichment (6-mer frequency, TF over GST control)
CACCGA | 1.05 fold enrichment (6-mer frequency, TF over GST control) | 1.02 fold enrichment (6-mer frequency, TF over GST control) | 1.12 fold enrichment (6-mer frequency, TF over GST control) | 1.04 fold enrichment (6-mer frequency, TF over GST control) | 1.11 fold enrichment (6-mer frequency, TF over GST control) | 1.04 fold enrichment (6-mer frequency, TF over GST control) | 1.01 fold enrichment (6-mer frequency, TF over GST control) | 1.03 fold enrichment (6-mer frequency, TF over GST control)
ACTTGT | 1.28 fold enrichment (6-mer frequency, TF over GST control) | 1.23 fold enrichment (6-mer frequency, TF over GST control) | 1.36 fold enrichment (6-mer frequency, TF over GST control) | 1.22 fold enrichment (6-mer frequency, TF over GST control) | 1.2 fold enrichment (6-mer frequency, TF over GST control) | 1.28 fold enrichment (6-mer frequency, TF over GST control) | 1.36 fold enrichment (6-mer frequency, TF over GST control) | 1.32 fold enrichment (6-mer frequency, TF over GST control)
TTCCCC | 1.46 fold enrichment (6-mer frequency, TF over GST control) | 1.69 fold enrichment (6-mer frequency, TF over GST control) | 1.64 fold enrichment (6-mer frequency, TF over GST control) | 1.43 fold enrichment (6-mer frequency, TF over GST control) | 1.43 fold enrichment (6-mer frequency, TF over GST control) | 2.17 fold enrichment (6-mer frequency, TF over GST control) | 1.89 fold enrichment (6-mer frequency, TF over GST control) | 1.73 fold enrichment (6-mer frequency, TF over GST control)
GAAGAA | 1.02 fold enrichment (6-mer frequency, TF over GST control) | 1.18 fold enrichment (6-mer frequency, TF over GST control) | 1.16 fold enrichment (6-mer frequency, TF over GST control) | 1.09 fold enrichment (6-mer frequency, TF over GST control) | 1.16 fold enrichment (6-mer frequency, TF over GST control) | 1.27 fold enrichment (6-mer frequency, TF over GST control) | 1.12 fold enrichment (6-mer frequency, TF over GST control) | 1.18 fold enrichment (6-mer frequency, TF over GST control)
CGCTAC | 1.24 fold enrichment (6-mer frequency, TF over GST control) | 1.17 fold enrichment (6-mer frequency, TF over GST control) | 1.24 fold enrichment (6-mer frequency, TF over GST control) | 1.21 fold enrichment (6-mer frequency, TF over GST control) | 1.2 fold enrichment (6-mer frequency, TF over GST control) | 1.16 fold enrichment (6-mer frequency, TF over GST control) | 1.16 fold enrichment (6-mer frequency, TF over GST control) | 1.27 fold enrichment (6-mer frequency, TF over GST control)
TCCGCG | 1.22 fold enrichment (6-mer frequency, TF over GST control) | 1.29 fold enrichment (6-mer frequency, TF over GST control) | 1.36 fold enrichment (6-mer frequency, TF over GST control) | 1.4 fold enrichment (6-mer frequency, TF over GST control) | 1.31 fold enrichment (6-mer frequency, TF over GST control) | 1.55 fold enrichment (6-mer frequency, TF over GST control) | 1.37 fold enrichment (6-mer frequency, TF over GST control) | 1.25 fold enrichment (6-mer frequency, TF over GST control)
